# Bioassay records (PubChem)
# HT1080-NT tox: qHTS for induction of synthetic lethality in tumor cells producing 2HG: qHTS for the HT-1080-NT fibrosarcoma cell line. Potency, µM (highest dose often 46.1 µM), for the others: at the top dose activity, negative = less viability, usual class: cytotoxic. hit rate 1.6% among 360,000. HT-1080-NT fibrosarcoma viability, CellTiter-Glo ATP luminescence, 48 h;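 further: NT is the 2HG producing partner of a matched IDH1 knockdown line; 0% = DMSO-treated cells and -100% = media-only wells without cells; nearly all actives have a fitted effect of over 55% in size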
#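 750 cells/well, RPMI + 5% FBS; 2 h settle, compound pin-transfer, 48 h at 37 degrees C. CellTiter-Glo 10 min RT, luminescence. Normalized to DMSO and media-only wells.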
# HT1080 IDH1KD tx: qHTS for induction of synthetic lethality in tumor cells producing 2HG: qHTS for the HT-1080-IDH1KD cell line | Potency, µM (titrated, usually from 46.1 µM), for inactives: at the highest dose activity, negative = toxicity, hits mostly cytotoxic | hit rate 2% among 360,000 | HT-1080 IDH1 knockdown viability, ATP luminescence, 48 h;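 further: 0% = DMSO wells and -100% = cell-free medium wells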
#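 Viability of IDH1-knockdown HT-1080 fibrosarcoma cells was assessed by CellTiter-Glo after 48 h at 37 °C with titrated compound; concentration-effect curves were classified by fit quality and response size.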
# KB-3-1 cytotox: qHTS assay for MDR1-selective chemotherapeutics: Primary screen using the parental adenocarcinoma cell KB-3-1; KB-3-1 viability, CellTiter-Glo ATP luminescence, 72 h; Potency, µM (doses to about 46.1 µM), usual class: cytotoxic; hit rate 1.4% among 400,000; further: nearly all actives have a fitted effect of over 60% in size
#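 Here the drug-naive KB-3-1 line serves as comparator for MDR sub-line selectivity; cells received compound titrations, 72 h at 37 °C, then CellTiter-Glo readout.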
# TDP1 cell CPT: qHTS for Inhibitors of human tyrosyl-DNA phosphodiesterase 1 (TDP1): qHTS in cells in presence of CPT; chicken DT40 Tdp1-/-;hTDP1 cells + 20 nM CPT, ATP luminescence, 48 h; Potency, µM (series often up to 46.2 µM), inactives show at the highest dose activity change, negative = growth inhibition, hits mostly inhibitors; hit rate 12% among 420,000; AID 686979, 2013; further: nearly all actives have a fitted effect of over 55% in size
#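 Cell growth measured by CellTiter-Glo luminescence after a minimum 48 h, 37 C compound exposure with 20 nM CPT in Tdp1-knockout DT40 cells stably expressing hTDP1, seeded 400/well; qHTS titration format.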
# DT40 TDP1 no CPT: qHTS for Inhibitors of human tyrosyl-DNA phosphodiesterase 1 (TDP1): qHTS in cells in absence of CPT. AID 686978, 2013. hit rate 15% among 420,000. Potency, µM (series often up to 46.2 µM), for the others: at the highest dose activity change, negative = growth inhibition, most hits filed as inhibitors. DT40 Tdp1-/- hTDP1 cells, no CPT, ATP luminescence, 48 h; further: nearly all actives have a fitted effect of over 55% in size
#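 Chicken DT40 Tdp1-/- cells complemented with human TDP1, screened without camptothecin (DMSO vehicle only), 400 cells/well. Compounds pin-transferred, cells incubated at 37 °C for at least 48 hr. Growth read as ATP-dependent luminescence (CellTiter-Glo, 30 min at RT).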
# KB-V1 cytotox: qHTS assay for MDR1-selective chemotherapeutics: Primary screen using the drug-selected MDR subline cells KB-V1 | hit rate 3.4% among 400,000 | KB-V1 MDR cells viability, CellTiter-Glo, 72 h | Potency, µM (series often up to 46.1 µM), actives largely listed as cytotoxic; further: nearly all actives have a fitted effect of over 60% in size
#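 In this primary screen, KB-V1 cells overexpressing P-gp are incubated with library compounds (lowest to highest concentration) for 72 h at 37 degrees C before a luminescent ATP viability read.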
# The depositor's hits bear a star; i = inactive; ? = inconclusive; / = no result shown; ! = a repeat was not active; [ ] = another dose, or the depositor's remark. In the library only some 19% were active in any assay of this set; here they are far more common. The call rests on the fitted dose curve; in most records, active means well fitted curve in the direction sought with a large enough effect; inconclusive means small, poorly fitted or top-dose-only effect, or another doubt; inactive means no such curve, though single readings can be large; an effect the other way counts as inactive or inconclusive. Unless noted, on the % scale 0 is the no-effect control and ±100 the full control effect; potency means the concentration at half of the fitted maximal effect.
SMILES,HT1080-NT tox,HT1080 IDH1KD tx,KB-3-1 cytotox,TDP1 cell CPT,DT40 TDP1 no CPT,KB-V1 cytotox
Fc1ccc(-c2ccc3c(c2)C2CC3CCN2)cc1 (centres undefined),3%,3%,i,18µM*,23µM*,i
CC(=O)NS(=O)(=O)c1ccc(NC(=O)CC(C)c2ccccc2)cc1 (centres undefined),2%,5%,i,-5%,12%,i
Cc1cccc(NC(=O)CSc2nc3c([nH]c4ccccc43)c(=O)n2C)c1,-9%,-7%,?,8.2µM*,12µM*,?
O=C(Nc1ccccc1N1CCOCC1)c1cccc2c(Br)cccc12,-7%,-11%,i,?,18µM*,i
CCC1CN(CCNC(=O)c2cccc(C(=O)OC)c2)Cc2cc(OC)ccc2O1 (centres undefined),/,/,/,4%[9.04 µM],-26%,/
CCc1c(-c2cccc(Cl)c2)ncn1Cc1cccc(-c2ccccc2)c1,?,?,?,?,?,16µM*
O=C(O)c1cc(=O)c2ccccc2[nH]1,-3%,-5%,i,0.058µM*!,-12%,?
Cc1sc2nc(SCC(=O)N3CC(C)OC(C)C3)n(C)c(=O)c2c1C (centres undefined),1%,-4%,/,?,13µM*,/
CCC(C)NC(=S)N(CCc1ccccc1)Cc1cc2cc(OC)c(OC)cc2[nH]c1=O (centres undefined),-14%,-16%,i,?,18µM*,?
Fc1ccc(CCNC(=S)Nc2ccc(F)cc2)cc1,3%,3%,i,?,18µM*,?
CCc1ccc(C(O)(CC(C)C)C(CN2CCOCC2)c2ccccc2)cc1 (centres undefined),-19%,-21%,?,?,?,?
Cc1c(Cl)ccc(S(=O)(=O)N2CCN(C)CC2)c1Cl,3%,-2%,i,-8%,-23%,i
Cc1cccc2c(=O)cc(C(F)(F)F)[nH]c12,?,?,i,?,?,i
COc1ccc(S(=O)(=O)NN(C)C(=O)c2nn(-c3ccccc3)ccc2=O)cc1,8%,-3%,i,-1%,-2%,i
O=C(Cc1c(F)cccc1Cl)Nc1ccc(S(=O)(=O)Nc2nccs2)cc1,-7%,-8%,i,0%,-8%,i
CC(=O)NC(c1ccccc1)c1nc(-c2ccc3ccccc3c2)cs1 (centres undefined),-11%,-2%,i,16µM*,?,i
CC(=O)Oc1ccc(C(=O)Nc2cccnc2)cc1,-12%,-20%,i,?,?,i
Cc1cc(OCCCn2ccnc2)cc(C)c1Cl,-30%,?,i,-29%,?,?
OCC1(Cc2cccc(Cl)c2)CCCN(Cc2ccc(F)c(F)c2)C1 (centres undefined),-29%,26µM*,i,23µM*,?,i
O=C(CCCO)c1ccc2c(c1)OCCO2,-13%,-15%[9.24 µM],i,-26%,-9%,i
O=C(CCCc1nc(-c2ccc(Cl)cc2)no1)NC1CCCC1,?,-21%,?,8.2µM*,8.2µM*,?
CCn1nc(C)cc1C(=O)Sc1ccc(C)cc1,-5%,-27%,i,?,?,i
O=C(c1cccc(Cl)c1Cl)N(Cc1ccco1)Cc1cccs1,/,/,i,?,11µM*,i
COc1cccc(-c2nc3c(c(SCC(=O)Nc4cc(C)ccc4C)n2)Cc2c(CO)cnc(C)c2O3)c1,/,/,/,-22%,-4%,/
Cc1ccc([C@H]2C[C@@H](n3cc(-c4ccc(F)cc4)nn3)[C@H](O)CN2C(=O)C2CCCCC2)cc1,1%,-3%,?,4%,?,9.2µM*
